Hits are enriched below; roughly 5.8% of the tested compounds scored in any of these assays.
TRPV1 potentiator: HTS Assay for Compounds that Act as Potentiators of the Vanilloid Receptor 1; Transient receptor potential cation channel subfamily V member 1 (Homo sapiens), Q8NER1; TRPV1-expressing cells, Fluo-8 calcium influx, capsaicin EC20 potentiation; potentiation, % at 8.33 µM; 320,000 tested, 0.02% active; AID 540277, 2011; in the data active means potentiation above about 80%; inconclusive means between about 30% and that limit; further: 0% is about no effect
Target sequence (Q8NER1 whole entry, looked up): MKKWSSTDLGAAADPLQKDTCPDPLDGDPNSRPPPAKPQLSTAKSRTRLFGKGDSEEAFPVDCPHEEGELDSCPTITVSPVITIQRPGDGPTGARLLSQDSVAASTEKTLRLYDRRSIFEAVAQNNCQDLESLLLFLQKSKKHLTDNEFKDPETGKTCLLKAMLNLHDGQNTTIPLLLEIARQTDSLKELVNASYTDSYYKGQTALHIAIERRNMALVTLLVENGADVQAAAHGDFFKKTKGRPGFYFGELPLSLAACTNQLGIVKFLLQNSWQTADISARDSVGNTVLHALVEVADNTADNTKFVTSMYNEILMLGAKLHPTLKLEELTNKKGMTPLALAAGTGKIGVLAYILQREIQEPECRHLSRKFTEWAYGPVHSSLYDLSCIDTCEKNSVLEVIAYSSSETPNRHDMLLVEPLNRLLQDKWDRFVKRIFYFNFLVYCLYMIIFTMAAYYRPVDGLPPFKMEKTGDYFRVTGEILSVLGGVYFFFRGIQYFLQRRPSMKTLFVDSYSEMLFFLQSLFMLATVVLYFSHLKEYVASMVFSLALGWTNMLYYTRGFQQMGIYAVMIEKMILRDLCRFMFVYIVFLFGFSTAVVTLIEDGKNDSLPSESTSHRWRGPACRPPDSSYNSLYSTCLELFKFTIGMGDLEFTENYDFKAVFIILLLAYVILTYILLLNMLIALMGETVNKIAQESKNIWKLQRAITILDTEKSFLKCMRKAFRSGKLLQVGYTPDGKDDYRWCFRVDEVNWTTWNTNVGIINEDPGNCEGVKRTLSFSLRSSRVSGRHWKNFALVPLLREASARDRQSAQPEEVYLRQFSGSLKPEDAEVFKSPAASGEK
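Fluo-8 calcium influx in TRPV1-expressing cells, kinetic read (ex 480/em 520 nm). Compound added and read 3 min for agonist activity, followed by capsaicin at EC20 final and 2 min further read for enhancement.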
RORgamma inh: qHTS for inhibitors of ROR gamma transcriptional activity; Nuclear receptor ROR-gamma (Mus musculus), P51450; Drosophila S2 Gal4-RORgamma UAS-luciferase reporter, 20 h; Potency, µM (series often up to 53.6 µM), inactives show at the highest dose activity change, negative = inhibition, actives largely listed as inhibitors; 310,000 tested, 5.4% active; AID 2551, 2010; further: potency means the concentration at half of the fitted maximal effect; on the % scale 0 is the no-effect control and ±100 the full control effect; nearly all actives have a fitted effect of over 60% in size
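ROR gamma transcriptional activity was tracked as Gal4-UAS luciferase output in stably transfected Drosophila Schneider cells, with compound added 1 hr before 700 uM copper sulfate induction and a 20 hr ambient-temperature incubation.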
uPA surface inh: qHTS for Inhibitors of Cell Surface uPA Generation | cell surface uPA generation assay, qHTS | Potency, µM (doses to about 38.3 µM), for the others: top-dose activity change, negative = inhibition, usual class: inhibitors | 330,000 tested, 0.31% active; active means well fitted inhibition curve with a large enough effect; inconclusive means small, poorly fitted or top-dose-only effect; inactive means no such curve, though single readings can be large or run the other way; tested in mouse RAW 264.7 cells; further: potency means the concentration at half of the fitted maximal effect; on the % scale 0 is the no-effect control and ±100 the full control effect; nearly all actives have a fitted effect of over 55% in size
Gal4-VP16 FLuc: VP16 counterscreen qHTS for inhibitors of ROR gamma transcriptional activity; 310,000 tested, 3.5% active; AID 2546, 2010; Potency, µM (titrated, usually from 53.6 µM), inactives show at the highest dose activity, negative = inhibition, most hits filed as inhibitors; Drosophila S2 Gal4-VP16 UAS-luciferase, luminescence, 20 h;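 further: Gal4-VP16 expression switched on by copper sulfate through the metallothionein promoter; potency means the concentration at half of the fitted maximal effect; on the % scale 0 is the no-effect control and ±100 the full control effect; nearly all actives have a fitted effect of over 50% in size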
TRPV1 ag: HTS Assay for Compounds that Act as Agonists of the Vanilloid Receptor 1; TRPV1-expressing cells, Fluo-8 calcium influx, agonist mode; Transient receptor potential cation channel subfamily V member 1 (Homo sapiens), Q8NER1; 320,000 tested, 0.19% active; activation, % at 8.33 µM; in the data active means activation above about 80%; inconclusive means between about 30% and that limit; further: 0% is about no effect
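Cells expressing TRPV1 were dye-loaded with Fluo-8 and read kinetically: 10 s baseline, 3 min after compound (agonist portion), then 2 min after EC20 capsaicin (allosteric enhancer portion). Calcium-bound dye fluorescence at 480/520 nm.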
Numbers without * were called inactive; ? = inconclusive; · = not tested or not shown; ! = a repeat was not active; [ ] = another dose, or the depositor's remark. Unless noted, the call rests on the fitted dose curve; in most records, active means well fitted curve in the direction sought with a large enough effect; inconclusive means small, poorly fitted or top-dose-only effect, or another doubt; inactive means no such curve, though single readings can be large; an effect the other way counts as inactive or inconclusive.

SMILES | TRPV1 potentiator | RORgamma inh | uPA surface inh | Gal4-VP16 FLuc | TRPV1 ag
Cc1ccccc1-n1c(=O)n(Cc2ccccc2)c(=O)c2[nH]cnc21 | 19.2 | 0.282µM* | -16.6% | 12.6% | 8.8
CCN(CC)c1ccc(C(=O)N/N=C/c2ccccc2OC(F)F)cc1 | -1.6 | 2.51µM* | ? | ? | 5.4
O=[N+]([O-])c1ccc2nc(N3CCCC3)sc2c1 | 11.3 | 16.7% | -17.4% | -6.7% | -0.1
COc1cc(CNCCCN2CCOCC2)c(Br)cc1OCC(=O)Nc1ccccc1C | -14.0 | 4.8% | -4.1% | -20.7% | 0.7
COc1ccc(C(=O)N/N=C/C(Br)=C/c2ccccc2)cc1 | -11.9 | 3.55µM* | -3.9% | 15.8µM* | 1.6
CCNC(=S)N=Nc1c(O)n(Cc2ccc(Cl)cc2)c2ccccc12 | 18.9 | 4.47µM* | -3.3% | ? | -7.2
O=C(Cc1ccc([N+](=O)[O-])cc1)Oc1ccccc1 | · | · | -2.7% | · | ·
COc1cccc(NC(=O)C2COc3ccccc3O2)c1 (stereo unspecified) | 3.9 | 10.5% | -21.1% | -10.1% | 12.9
O=C(NNC(=S)NC(=O)c1ccccc1[N+](=O)[O-])c1ccc(Cl)cc1Cl | 9.4 | 5.62µM* | 3.1% | -0.7% | 0.5
COc1ccc(CCN2CCC(Nc3nc4ccccc4n3Cc3ccc(F)cc3)CC2)cc1 | 7.7 | 14.1µM*! | ? | ? | 4.2
COc1ccc(CC2=C(O)c3ccccc3C(=O)C2=O)cc1 | 6.5 | ? | -0.4% | -26.0% | 6.0
CCOC(=O)c1cccc(NC(=O)C2(S(=O)(=O)c3ccc(C)cc3)CC2)c1 | 1.2 | 16.7% | 0.1% | 0.4% | 0.3
COc1ccccc1-c1c(C)[nH]n2c(=O)c(Cc3ccccc3)c(C)nc12 | -10.3 | 14.1µM* | -25.2% | 11.2µM* | 13.8
Cc1ccc(S(=O)(=O)NNC(=O)c2ccc(NC(=O)C3CC3)cc2)cc1 | 8.8 | -5.4% | 6.8% | -9.7% | -2.6
CCOc1ccc(-n2c(-c3ccccc3)c[n+]3c2CCCCC3)cc1 | 7.2 | ? | ? | 3.55µM* | -3.2
CCN(CC)CCCNC(=O)c1cc2c(Cl)nc3ccccc3c2s1 | -0.1 | -28.4% | ? | -19.0% | -2.3
O=C(CCc1ccccc1)NNC(=S)NC(=O)c1ccccc1 | 7.9 | 4.47µM* | -3.5% | ? | -1.6
O=S(=O)(Nc1cc(O)cc2cccnc12)c1ccc(Br)s1 | · | 7.94µM* | · | 6.31µM* | ·
Cc1cc(Cl)n2c(nc3cc(F)c(F)cc32)c1C#N | 0.7 | 4.47µM* | -8.3% | 7.08µM* | 0.3
CCCCn1c(-c2ccoc2C)n[nH]c1=S | 25.3 | 3.1% | -2.1% | -1.9% | 1.5
CC(C)(C)OC(=O)N[C@@H](Cc1ccccc1)[C@H](O)c1ccco1 | 1.6 | -8.1% | 6.2% | 1.2% | 16.2
CC(C)C[C@H](NC(=O)[C@H](CCCCN)NC(=O)CNC(=O)[C@H](CC(C)C)NC(=O)[C@@H](NC(=O)[C@@H]1CSSC[C@H](N)C(=O)N[C@@H](CO)C(=O)N[C@@H](CC(N)=O)C(=O)N[C@@H](CC(C)C)C(=O)N[C@@H](CO)C(=O)N[C@@H]([C@@H](C)O)C(=O)N1)C(C)C)C(=O)N[C@@H](CO)C(=O)N[C@@H](CCC(N)=O)C(=O)N[C@@H](CCC(=O)O)C(=O)N[C@@H](CC(C)C)C(=O)N[C@@H](Cc1cnc[nH]1)C(=O)N[C@@H](CCCCN)C(=O)N[C@@H](CC(C)C)C(=O)N[C@@H](CCC(N)=O)C(=O)N[C@H](C(=O)N[C@@H](Cc1ccc(O)cc1)C(=O)N1CCC[C@H]1C(=O)N[C@@H](CCCNC(=N)N)C(=O)N[C@H](C(=O)N[C@@H](CC(N)=O)C(=O)N[C@H](C(=O)NCC(=O)N[C@@H](CO)C(=O)NCC(=O)N[C@H](C(=O)N1CCC[C@H]1C(N)=O)[C@@H](C)O)[C@@H](C)O)[C@@H](C)O)[C@@H](C)O | · | 6.8% | · | -5.4% | ·
C[C@@]12C=Cc3occc3C1CC[C@@]13C[C@@H](CCC12)[C@@](O)(CO)C3 (stereo partly specified) | · | -34.9% | · | -25.5% | ·
CCOc1ccc(CSC2=NCCN2)cc1[N+](=O)[O-] | 13.9 | -28.5% | -14.1% | -7.5% | -1.0
CCOC(=O)c1cnc2c(C)cccc2c1Nc1cccc(C(=O)O)c1 | 0.6 | 14.5% | -3.9% | 3.2% | 2.0
SMILES | TRPV1 potentiator | RORgamma inh | uPA surface inh | Gal4-VP16 FLuc | TRPV1 ag
COc1ccc(CN(C)C2CCCCC2)c(C)c1C | 5.1 | ? | -13.1% | 0.0% | -4.5
Fc1ccc(NC(=S)N/N=C/c2ccc(F)c(F)c2)c(F)c1 | -4.8 | 1.12µM* | 0.8% | 2.51µM* | -1.8
Cc1ccc(C(=O)NC(=S)N2CCN(C(=O)OC(C)(C)C)CC2)cc1Br | -13.7 | 0.631µM* | 3.8% | 1.12µM* | 10.3
Oc1ccc(Nc2nc(-c3ccccc3)nc3ccccc23)cc1 | -12.7 | 3.2% | 2.0% | -2.4% | ?
O=C(CSc1ccc(-c2ccccn2)nn1)c1ccc([N+](=O)[O-])cc1 | -46.3 | 4.47µM* | -0.4% | ? | 15.2
COc1cc(C(=O)CCN2CCC(c3ccccc3)C2)cc(OC)c1OC (stereo unspecified) | -8.4 | 15.8µM* | ? | ? | 2.1
CCOc1ccc(-n2nc3ccc(NC(=O)c4ccc5c(c4)OCCO5)cc3n2)cc1 | -2.5 | 10µM* | 8.6% | 11.2µM* | -1.5
O=C(CCc1ccccc1)Nc1ccnn1C1CCN(Cc2ncc[nH]2)CC1 | 6.9 | 0.1% | -3.8% | -1.5% | -3.1
OCC1OC(/C=C\c2ccccc2)C=CC1Oc1ccc2c(c1)OCO2 (stereo unspecified) | · | 33.4%[10 µM] | · | 7.7%[10 µM] | ·
COc1ccc(C(=O)CNc2ccccc2Br)cc1 | -8.4 | 1.78µM* | -2.8% | ? | 21.8
Cc1ccc(-c2cc(-c3ccccc3Cl)[nH]n2)c(O)c1 | -10.2 | ? | 11.7% | ? | 11.3
Cc1cccc(OCC(=O)N(C)CCc2ccccn2)c1 | 3.9 | 31.2% | 1.8% | 11.6% | 1.4
COc1ccc(S(=O)(=O)N2CCCC(C(=O)Nc3cccc(C(C)=O)c3)C2)cc1 (stereo unspecified) | -10.1 | ? | 9.0% | 4.47µM* | 15.5
O=C(c1ccccc1)N1CCN(c2nc3ccc([N+](=O)[O-])cc3s2)CC1 | 4.2 | ? | 8.8% | 8.91µM* | 12.1
O=[N+]([O-])c1ccc(-c2cn(-c3ccccc3)c(=S)[nH]2)cc1 | -1.7 | ? | 25.1% | ? | -5.5
Cc1cc(O)c(C(C)C)cc1C1(c2cc(C(C)C)c(O)cc2C)OC(=O)c2ccccc21 | -12.1 | ? | -5.5% | 12.6µM* | 14.5
COc1cccc(/C=N/N2C(=O)CSC2=S)c1O | 0.3 | 3.98µM* | -0.1% | 4.47µM* | 2.8
Nc1ncnc2c1c(I)cn2C1OC(CO)C(O)C1O (stereo unspecified) | · | 5.62µM* | · | 3.98µM* | ·
CC1CC(C)(C)NC(=S)N1CCC(=O)NCc1ccc(F)cc1 (stereo unspecified) | 14.2 | ? | -1.4% | 3.5% | -0.8
Cc1ccc(-n2c(O)c(/C=N/NC(=O)C3COc4ccccc4O3)c3ccccc3c2=O)cc1 (stereo unspecified) | -3.2 | 3.98µM* | -1.4% | 3.16µM* | 12.6
COC(=O)C/C=C\[C@@H](C)[C@@H](/C=N\OC[C@@H](C)[C@H](OCc1ccccc1)C(C)C)OC | · | 19.7%[10 µM] | · | -10.2%[10 µM] | ·
CCNC(=S)N/N=C/c1cc(C)ccc1C | -4.7 | 1.78µM* | -7.0% | 2.51µM* | 2.7
COc1cc2c(cc1OC)C(c1ccc(-c3ccc(Cl)cc3Cl)o1)=NCC2 | -1.6 | 6.31µM* | -1.4% | 20µM* | -0.2
O=C(CNC(=O)c1ccccc1F)c1ccccc1 | -9.3 | 11.2µM* | ? | ? | 5.5
CC(=O)Nc1cccc(C(=O)/C=C/c2ccc(N(C)C)cc2)c1 | -12.4 | ? | -9.1% | 6.4% | 80.3*
Cc1ccc(C(=O)NC(=S)N(C)C2CCCCC2)cc1Br | -7.4 | 0.224µM* | · | 0.501µM* | ?
COc1ccc(S(=O)(=O)c2cnc3ccccc3n2)cc1 | -2.5 | 11.2µM* | -12.8% | ? | 1.9

Compound activity (PubChem)
